Compound activity deposited in PubChem BioAssay by National Center for Advancing Translational Sciences (NCATS).
Shown are actives, neighbours in structure and some others; about 18% of the full set was active somewhere.
TDP1 block: TDP1 (human) enzyme inhibition; Potency, µM (top dose mostly 130 µM), for the others: top-dose activity change, negative = inhibition, hits mostly inhibitors; recombinant TDP1, AlphaScreen DNA substrate cleavage; 350,000 compounds, 0.28% hits; Q9NUW8; also: potency is read from the fitted curve at half-maximal effect; nearly all actives have a fitted effect of over 40% in size
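Here, a 5' biotin and 3' phosphotyrosine-FITC DNA oligonucleotide reports Tdp1 activity: intact substrate bridges AlphaScreen beads, while cleavage leaves a 3' phosphate and drops signal. All incubations at room temperature.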
DT40 TDP1 CPT: DT40-hTDP1 cell growth loss with CPT; chicken DT40 Tdp1-/-;hTDP1 cells + 20 nM CPT, ATP luminescence, 48 h; Potency, µM (highest dose often 46.2 µM), without a hit: at the top dose activity change, negative = growth inhibition, hits mostly inhibitors; 420,000 compounds, 12% hits; also: potency is read from the fitted curve at half-maximal effect; nearly all actives have a fitted effect of over 55% in size
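Cell growth measured by CellTiter-Glo luminescence after a minimum 48 h, 37 C compound exposure with 20 nM CPT in Tdp1-knockout DT40 cells stably expressing hTDP1, seeded 400/well; qHTS titration format.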
DT40 TDP1 no CPT: qHTS for Inhibitors of human tyrosyl-DNA phosphodiesterase 1 (TDP1): qHTS in cells in absence of CPT | DT40 Tdp1-/- hTDP1 cells, no CPT, ATP luminescence, 48 h | Potency, µM (highest dose often 46.2 µM), for the others: at the highest dose activity change, negative = growth inhibition, hits mostly inhibitors | 420,000 compounds, 15% hits | AID 686978, 2013; also: potency is read from the fitted curve at half-maximal effect; nearly all actives have a fitted effect of over 55% in size
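Growth kinetics read by CellTiter-Glo luminescence after ≥48 hr at 37 °C. Cells: DT40 Tdp1-/- stably carrying human TDP1, 400 per well, compound exposure in the absence of CPT (DMSO vehicle).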
CtBP-E1A inh: inhibitors of CtBP/E1A interaction; AlphaScreen GST-E1A/His-CtBP binding, 1536-well; active compounds read low; activity change, % (test concentration not listed); 340,000 compounds, 0.49% hits; in the data active = activity change below about -65%; inconclusive = mostly about -30% to -63%
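Steps: dispense buffer (Tris pH 8.0, NaCl 300 mM, TCEP 1 mM, BSA, Tween 20); add 5X protein mix (GST-E1A, His-CtBP, 125 nM each); pin 23 nL compound; 2 h at 37 °C, dark; add 5X beads (50 ug/mL); 1 h; read.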
IL-1B inflam inh: inhibitors of inflammasome signaling (IL-1 beta secretion); THP-1 LPS/ATP IL-1B secretion, AlphaLISA, 16 h; active compounds read low; activity change, % at 57.5 µM; 360,000 compounds, 4.7% hits; in the data active = activity change below about -50%; inconclusive = mostly about -30% to -49%
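Secreted IL-1B measured by AlphaLISA bead assay after 16 h compound exposure of THP-1 cells; compounds (final up to 57.5 uM) added 1 h before LPS (250 ng/mL) and ATP (1.25 mM) stimulation; lower signal means less secretion.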
Six1-Eya2 blk: Six1/Eya2 interaction inhibition | AlphaScreen GST-Six1/His-Eya2 binding, biochemical; active compounds read low | 360,000 compounds, 0.56% hits | Q15475+O00167 | AID 651725 | activity change, % (no concentration beside the values); in the data active = activity change below about -65%; inconclusive = mostly about -30% to -63%
Target sequence (O00167 whole entry, looked up): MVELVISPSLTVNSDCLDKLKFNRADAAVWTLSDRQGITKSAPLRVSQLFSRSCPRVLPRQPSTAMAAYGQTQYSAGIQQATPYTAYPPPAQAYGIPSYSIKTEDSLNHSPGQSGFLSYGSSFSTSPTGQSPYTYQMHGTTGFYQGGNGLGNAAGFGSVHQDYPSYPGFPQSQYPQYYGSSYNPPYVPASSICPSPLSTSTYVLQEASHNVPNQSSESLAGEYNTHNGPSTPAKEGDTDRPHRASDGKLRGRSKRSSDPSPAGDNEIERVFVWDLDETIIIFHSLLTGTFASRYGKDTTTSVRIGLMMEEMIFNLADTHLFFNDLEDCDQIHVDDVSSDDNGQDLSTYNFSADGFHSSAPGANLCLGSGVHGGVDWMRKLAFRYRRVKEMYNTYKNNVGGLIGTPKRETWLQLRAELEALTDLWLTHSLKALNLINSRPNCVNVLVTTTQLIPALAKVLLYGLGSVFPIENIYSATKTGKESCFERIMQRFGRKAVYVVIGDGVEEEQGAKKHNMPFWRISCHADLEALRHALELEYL
Target sequence (Q15475 whole entry, looked up): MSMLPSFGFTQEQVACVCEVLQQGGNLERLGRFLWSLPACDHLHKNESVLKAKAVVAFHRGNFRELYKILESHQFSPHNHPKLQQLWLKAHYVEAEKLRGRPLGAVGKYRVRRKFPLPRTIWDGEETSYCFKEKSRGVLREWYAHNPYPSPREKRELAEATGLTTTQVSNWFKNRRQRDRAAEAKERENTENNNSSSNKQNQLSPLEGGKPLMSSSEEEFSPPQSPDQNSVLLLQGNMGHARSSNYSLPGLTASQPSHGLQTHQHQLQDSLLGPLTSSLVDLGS
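AlphaScreen luminescence read after one hour at 37 °C in darkness. Pin-transferred compounds met GST-Six1 and His-Eya2 protein (5X stock 250 nM/500 nM) plus glutathione donor and Ni-chelate acceptor beads (5X, 50 ug/mL).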
* hit, by the source's call; i = inactive; ? = inconclusive; nt = no result given; [ ] = another dose, or the depositor's remark. Unless noted, calls follow the shape of the dose curve; as a rule, active = well fitted curve in the direction sought with a large enough effect; inconclusive = small, poorly fitted or top-dose-only effect, or another doubt; inactive = no such curve, though single readings can be large; an effect the other way counts as inactive or inconclusive. % is scaled to controls: 0 for no effect and ±100 for the full control effect.

SMILES	TDP1 block	DT40 TDP1 CPT	DT40 TDP1 no CPT	CtBP-E1A inh	IL-1B inflam inh	Six1-Eya2 blk
CCOC(=O)c1ccccc1NC(=O)CSc1ccc(-c2cccnc2)nn1	0%	-27%	?	-4	-16	-2
O=C1CC(SC(=Nc2ccccc2)Nc2ccccc2)C(=O)N1c1ccc(Cl)c(Cl)c1 (stereo not drawn)	-3%	?	18µM*	12	?	-2
Cc1ccc2cc(CN(CCN3CCCC3)C(=O)Nc3ccc(F)cc3)c(=O)[nH]c2c1C	0%	23µM*	18µM*	-13	?	-10
OCCC1CN(Cc2cccn2-c2nccs2)CCN1Cc1ccc(F)c(F)c1 (stereo not drawn)	nt	13µM*	18µM*	1	-6	-15
C(=C\c1ccnc2ccccc12)/c1ccc(-[n+]2cc[n+](-c3ccc(/C=C/c4ccnc5ccccc45)cc3)cc2)cc1	nt	5.6µM*	5µM*	nt	nt	nt
CCOC(=O)c1cc(-c2ccc(Cl)cc2)nc2onc(C)c12	-2%	nt	nt	nt	nt	nt
CS(=O)(=O)N1CCN(C(=S)NCc2ccc(Cl)cc2)CC1	0%	7%	-16%	5	-9	8
Cc1ccc(O)c(Nc2nc3ccccc3c3nncn23)c1	5%	?	9.2µM*	nt	nt	nt
CC(=O)Nc1ccc(Oc2ccc([N+](=O)[O-])cc2Cl)cc1	0%	10µM*	?	7	-73*	1
CCc1cccc(NC(=O)C2CCN(S(=O)(=O)c3ccc4c(c3)CC(C)N4C(C)=O)CC2)c1 (stereo not drawn)	nt	16µM*	21µM*	-12	0	2
CCOC(=O)C1=CCN(S(=O)(=O)c2ccc(Cl)cc2)C1c1ccccc1 (stereo not drawn)	nt	?	?	6	8	12
Nc1c(C(=O)Nc2ccc(C(=O)O)cc2)sc2nc3c(cc12)CCCC3	nt	-4%	?	nt	nt	nt
CCOC(=O)C(=CNc1ccc2c(c1)CCN2C(C)=O)C(=O)OCC	0%	21µM*	7.3µM*	-10	-9	-5
O=C(Nc1ccc2ccccc2c1)c1cccc([N+](=O)[O-])c1	nt	-6%	?	0	-16	-10
O=C(NCC(O)c1ccc([N+](=O)[O-])cc1)C(c1ccccc1)c1ccccc1 (stereo not drawn)	7%	?	?	-8	-2	-8
CCOc1cc(CNCCSc2nnnn2-c2ccccc2)ccc1OC	6%	12µM*	10µM*	nt	nt	nt
C=CCC1(CC=C)CCCN1C(=O)c1cc(COc2ccc(C)nc2)on1	0%	2.6µM*	0.92µM*	nt	-8	3
COc1ccc(C(=O)Nc2ccnn2C2CCN(Cc3ccc4nonc4c3)CC2)cc1	22µM*	?	?	-5	?	0
COC(=O)c1[nH]c2c(c1C)C(=O)CC(c1cccs1)C2 (stereo not drawn)	4%	0.73µM*	0.82µM*	-3	20	13
CSc1nc(N)c2c3c(sc2n1)COC(C(C)C)C3 (stereo not drawn)	1%	-4%	0%	1	43	0
COc1ccc(C(=O)Nc2ccc(C)cn2)cc1S(=O)(=O)N1CCCc2ccccc21	4%	?	?	-1	-6	-4
CCOC(=O)c1cnc(SCC(=O)Nc2cc(OC)cc(OC)c2)nc1N	2%	8.2µM*	8.2µM*	-12	36	-10
COC(=O)c1cnc(Oc2ccc(NC(=O)NC(=O)c3c(F)cccc3F)cc2)cc1C(F)(F)F	-2%	-6%	?	0	35	7
CCOC(=O)c1cc2c(ccn2C)n1Cc1cc(C)ccc1C	10%	?	?	-27	-5	?
CCN(CC(=O)Nc1ccc2c(c1)OCCO2)C(=O)/C=C/c1cccc(OC)c1OC	nt	-5%	-1%	0	-3	1
SMILES	TDP1 block	DT40 TDP1 CPT	DT40 TDP1 no CPT	CtBP-E1A inh	IL-1B inflam inh	Six1-Eya2 blk
COc1ccc(Nc2ncc3c(n2)CC(c2ccc(OC)cc2)CC3=O)cc1 (stereo not drawn)	7%	?	12µM*	-12	-28	-9
O=C1CC(Sc2ccc(Cl)cc2)C(=O)N1Cc1ccncc1 (stereo not drawn)	5%	23µM*	18µM*	6	-3	-1
COc1ccc([C@H]2[C@@H]3C=CCC[C@@]3(C)C(=O)N2Cc2ccccc2)cc1Cl	5%	?	21µM*	-7	-9	-5
CC1Cc2cc(S(=O)(=O)CCC(=O)NC3CCCCC3)ccc2N1C(=O)C1CC1 (stereo not drawn)	4%	?	0%	8	20	6
Cc1cc(Br)cn2c(Cc3ccsc3)c(C(C)(C)C)nc12	nt	?	26µM*	-2	12	0
O=S1(=O)CCN(c2ccccc2CC(c2c[nH]c3ccccc23)c2c[nH]c3ccccc23)CC1	nt	8.2µM*	13µM*	-3	-11	-19
CS(=O)(=O)N1CCN(c2ccc(NC(=O)c3cccnc3Cl)cc2)CC1	7%	-9%	3%	11	2	0
CCOc1ccccc1NC(=O)CSc1ccc(-c2ccco2)nn1	6%	?	?	-12	i	-19
Cc1ccc(-n2c(C)c3c(C)nnc(C)c3c2C)cc1N	5%	21µM*	?	-2	18	-5
Cc1ccc(-c2cn3nc(N4CCCC(C(=O)NCc5ccc(F)cc5)C4)sc3n2)cc1 (stereo not drawn)	6%	?	?	nt	nt	nt
O=C(CCS(=O)(=O)c1ccc(Br)cc1)NCc1ccco1	nt	1%	-6%	nt	-6	-23
CCN1C(=NCCCOC(C)C)N[C@@H](CCc2ccccc2)[C@H](C(=O)NCCCOC(C)C)[C@H]1C	1%	1.8µM*	1.6µM*	3	-58*	-5
COCCNC(=O)c1ccc2c3n(nc2c1)-c1ccc(Cl)cc1CO3	2%	?	21µM*	6	-9	3
COc1ccc(NS(=O)(=O)c2ccc(-c3coc(C)n3)cc2)cc1OC	2%	4.1µM*	2.1µM*	-2	?	-2
Cc1ccc(NC(=O)c2ccccc2)cc1C	-4%	0%	-11%	9	-3	2
CC(C)CC(NC(=O)C1CCC(=O)N1C(=O)OCc1ccccc1)C(=O)NC(Cc1ccccc1)C(N)=O (stereo not drawn)	4%	-17%	?	2	0	20
